# Results: PubChem BioAssay (EPA / NIEHS)
# Active and inactive are the calls of the source. How the source made its calls: active means hit-call score of the fitted dose curve at least 0.9, where 1 is the maximum; inactive means score below 0.9.
# Read-out: Glutamate-cysteine ligase catalytic (GCLC), GCLC (gene 2729)
# Experiment: LTEA_HepaRG_GCLC: Life Technologies and Expression Analysis (LTEA) Assay for Glutamate-cysteine ligase catalytic (GCLC) using HepaRG (AID 2283498)
# Conditions: mRNA level, 48 h; actives raise or lower the signal
# Method: LTEA_HepaRG is a cell based, multiplexed-readout assay that uses HepaRG, a human liver cell line, with measurements taken at 48 hours after chemical dosing on a 96-well plate.LTEA_HepaRG_GCLC is one of 102 assay component(s) measured in the LTEA HepaRG cell culture assay. It is a marker of Oxidative Stress.Data from the assay component LTEA_HepaRG_GCLC was analyzed into 1 endpoint. This assay endpoint, LTEA_HepaRG_GCLC, was analyzed with bidirectional fitting relative to DMSO as the negative control and baseline of activity. Using a type of inducible reporter, measures of mRNA induction for gain or loss-of-signal activity can be used to understand regulation of transcription factor activity. To generalize the intended target to other relatable targets, this assay endpoint is annotated to the ligase intended target family, where the subfamily is C-N ligase.
# A total of 1060 chemcials from the ToxCast library were tested in eight-point concentration-response experiments. Cell culture and cytotoxicity assays were conducted at Thermo Fisher Scientific's Custom Services facility (Madison, WI). A single lot of human HepaRG cells (Thermo Fisher Scientific, Frederick, MD) was used for the cell culture experiments. 96-well format collagen type I coated plates of human HepaRG cells were prepared using established methods. Briefly, cryopreserved HepaRG cells were thawed, plated at a density of approximately 100,000 cells/well in HepaRG Thaw, Plate, and General Purpose media (HPRG770, Thermo Fisher Scientific), and incubated for 48 hours. 0.5% DMSO was selected as vehicle control to balance the requisite need of DMSO in HepaRG cultures to maintain differentiation (for example, baseline metabolism, proportions of hepatocytes vs. cholangiocytes), while enabling further hepatic receptor pathway activation (for example, PXR and CAR) in response to chemical exposure. 48 hours after plating, the culture medium was replaced with HepaRG Serum-Free Incudtion Media. Cells were exposed to each test chemical in duplicate and maintained in CO2 incubators for another 48 hours. Chemical plates were thawed to room temperature and 200x concentrations of treatment groups were prepared. 8-point conentration-reponse curves were made with the highest exposure at 100 uM, followed by half-log dilutions, all in 0.5% DMSO. Each test plate contained variouse controls, induction positive controls (1mM phenobarbital), cytotoxicity positive controls ([…] aflatoxin B1), vehicle controls (0.5% DMSO), and total lysis controls (0.5% DMSO). Cell morphology images were taken using an Essen IncuCyte FLR automated microscope, with six 96-well plates imaged in about 24 minutes. Images were captured and exported and JPEG files. Spent culture media was transfered to black-well plates for the LDH assay, and remaining media was sorted at -80 C for later use. Cells were treated with RLT buffer and frozen until shipped for gene expression analysis. Total RNA was isolated from the cell suspension in 75 uL of Buffer RLT (Qiagen, Germantown, MD 20874) by Quintiles/Expression Analysis (Durham, NC) using a custom isolation procedure. Total RNA from each plate well was transferred to a preamplification plate. Fluidigm's 96.96 Dynamic ArrayTM (Fluidigm, Amsterdam, the Netherlands) technology was used for gene expression analyses by quantitative reverse transcription polymerase chain reaction (qRT-PCR, performed by Quintiles/Expression Analysis, Durham, NC)89. Standard TaqManTM Assays (Applied Biosystems/ThermoFisher Scientific, Foster City, CA) were used to assess the expression of 93 genes selected based on their selectivity and sensitivity to important hepatic receptors known to be modulated by environmental chemicals; importance in human hepatocyte functionality; and hepatotoxicity. […]
SMILES,outcome,AC50
Cc1c(C(=O)O)c(O)cc2c1C(=O)c1c(O)c([C@@H]3O[C@H](CO)[C@@H](O)[C@H](O)[C@H]3O)c(O)c(O)c1C2=O,inactive,
CCCCOC(=O)CCCCCCCCC(=O)OCCCC,inactive,
Nc1nc(N)c2nc(CNc3ccc(C(=O)N[C@@H](CCC(=O)O)C(=O)O)cc3)cnc2n1,inactive,
CCc1c(C(=O)NN2CCCCC2)nn(-c2ccc(Cl)cc2Cl)c1-c1ccc(Br)cc1,,50 µM (active)
Cc1ccc(Cl)cc1,inactive,
OC[C@@H](O)[C@@H](O)[C@H](O)[C@H](O)CO,inactive,
CC=Cc1ccc(O)c(OC)c1,inactive,
COc1ccc(S(=O)(=O)N2C(=O)[C@@](c3ccccc3OC)(N3C[C@H](O)C[C@H]3C(=O)N(C)C)c3cc(Cl)ccc32)c(OC)c1,,13 µM (active)
Cc1ccc(C(C)C)c(O)c1,inactive,
COc1cc(-c2nc(NC(=O)c3cc4cc(C)cc(C)c4n3CC(=O)O)sc2CCC2CCCCC2)c(OC)cc1Cl,,14 µM (active)
NCCO,inactive,
CNCc1cc(F)ccc1Oc1ccc(Cl)c(Cl)c1,inactive,
Oc1ccc2c(c1)OC[C@@H](N1CCC(O)(c3ccc(F)cc3)CC1)[C@H]2O,inactive,
Oc1ccc2ccccc2c1N=Nc1ccccc1,,5.52 µM (active)
CCCCC(CC)COC(=O)CC(C(=O)OCC(CC)CCCC)S(=O)(=O)O (stereo not given),,94.6 µM (active)
O=c1c(O)c(-c2ccc(O)c(O)c2)oc2cc(O)cc(O)c12,inactive,
Cc1ccc2ncccc2c1,inactive,
Cc1nc(-c2ccc3c(c2)CCN(CCC2CCC(NC(=O)/C=C/c4ccc(F)cc4)CC2)CC3)no1 (stereo not given),inactive,
CC1(C)CC(N=C=O)CC(C)(CN=C=O)C1 (stereo not given),inactive,
FC(F)(F)C(F)(F)C(F)(F)C(F)(F)C(F)(F)C(F)(F)CCI,inactive,

SMILES,outcome,AC50
C1CCC(SSC2CCCCC2)CC1,inactive,
CCCCCCCCCCCC(=O)OC,inactive,
CCCCCCOCCO,inactive,
Cc1cc(NC(=O)C(=O)O)cc(C)c1Oc1ccc(O)c2c1CCC2,inactive,
Cc1cc(=O)[nH]c(=S)[nH]1,inactive,
c1cc(-c2ccncc2)ccn1,inactive,
COc1cc(S(=O)(=O)O)c(C)cc1N=Nc1c(O)ccc2cc(S(=O)(=O)O)ccc12,inactive,
CCOC(=O)CCC(=O)OCC,inactive,
CN[C@H]1CC[C@@H](c2ccc(Cl)c(Cl)c2)c2ccc(S(N)(=O)=O)cc21,inactive,
CC(=O)OCCOCCOCCOC(C)=O,inactive,
NS(=O)(=O)c1cc2c(cc1Cl)NCNS2(=O)=O,inactive,
COc1ccc(C)cc1N,inactive,
CC1(C)NC(=O)NC1=O,inactive,
CCCCCCCCCCO,inactive,
Cc1oc(-c2ccccc2)nc1CCOc1cccc2c1ccn2CCC(=O)O,,50 µM (active)
CCCc1cc(=O)[nH]c(=S)[nH]1,inactive,
CCCCCCCCCCCCCCCC,inactive,
C=CCc1ccc(O)c(OC)c1,inactive,
COc1ccc2c(c1)c(CC(=O)O)c(C)n2C(=O)c1ccc(Cl)cc1,inactive,
C[Si]1(C)O[Si](C)(C)O[Si](C)(C)O[Si](C)(C)O1,inactive,
